m5-HT2A agonist: mouse Htr2a agonists via beta-arrestin recruitment, primary screen, cell-based, luminescence | 5-hydroxytryptamine receptor 2A (Mus musculus), P35363 | CHO-K1 mHTR2A beta-arrestin complementation; percent of 30 µM serotonin response | activation, % at 7.6 µM | hit rate 0.66% among 360,000 | AID 624169, 2012;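 active = activation above a run cutoff, the mean activation of all tested compounds plus 3 SD, cut at about 14% in these data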;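 note: 0% = plate median of compound wells and 100% = 30 µM serotonin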
B2AR ag: beta2AR agonists driving receptor internalization, primary screen, cell-based, FAP fluorogen, flow cytometry; response, % (concentration not given with the values); Am2.2-beta2AR cells; hit rate 0.43% among 340,000; Beta-2 adrenergic receptor (Homo sapiens), P07550; AID 504454, 2011;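 active = response above a set limit, near 3 SD of response in nonfluorescent compounds, cut at about 42% in these data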
Target sequence (P07550 whole entry, looked up): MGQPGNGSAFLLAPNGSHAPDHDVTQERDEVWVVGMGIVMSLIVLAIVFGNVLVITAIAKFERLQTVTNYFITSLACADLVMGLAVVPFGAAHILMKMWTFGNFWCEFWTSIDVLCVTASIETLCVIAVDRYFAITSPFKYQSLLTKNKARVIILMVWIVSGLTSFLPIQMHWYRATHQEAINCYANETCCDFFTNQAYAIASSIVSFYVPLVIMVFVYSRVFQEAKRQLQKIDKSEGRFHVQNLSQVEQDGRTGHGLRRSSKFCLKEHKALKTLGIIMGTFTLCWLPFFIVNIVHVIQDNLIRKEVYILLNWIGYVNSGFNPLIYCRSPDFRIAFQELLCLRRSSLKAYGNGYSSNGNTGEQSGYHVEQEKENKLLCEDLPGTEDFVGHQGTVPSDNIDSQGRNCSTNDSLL
NTR1 ag: agonists of human NTR1, primary screen, imaging, U2OS cells, beta-arrestin-GFP, high content. Neurotensin receptor type 1 (Homo sapiens), P30989. NTR1-U2OS beta-arrestin-GFP spot imaging, agonist mode. activation, % at 20 µM. hit rate 0.17% among 330,000. AID 493036, 2011;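 active = activation at or above 40% of the spot to cytoplasm intensity ratio, with at least 20 cells analyzed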;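 note: 0% = DMSO without peptide and 100% = 100 nM NTR1 peptide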
ABHD5-PLIN5 inh: ABHD5-PLIN5 interaction inhibitors, primary screen, cell lysate, split luciferase complementation, luminescence; Perilipin-5 (Homo sapiens) + 1-acylglycerol-3-phosphate O-acyltransferase ABHD5 (Homo …; Split G. princeps luciferase complementation, 4 h; inhibition, % at 4 µM; hit rate 0.78% among 360,000;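 active = inhibition above the mean inhibition across every tested compound plus 3 SD, cut at about 22% in these data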;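 note: 0% = DMSO only wells and the 100% control is not disclosed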
Exocytosis inh: LAMP-1 surface exposure blockers, TALL-104 cells – cell-based, flow cytometry, MLPCN library, primary screen; TALL-104 LAMP-1 surface exposure; cells stimulated with thapsigargin and PMA; inhibition, % at 10 µM; hit rate 0.66% among 360,000;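 active = inhibition above about 55%, limit read from the data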
* = called active by the depositor; x = no result given; ! = not active in a repeat. Hits are enriched below; roughly 2.3% of the tested compounds scored in any of these assays.

SMILES	m5-HT2A agonist	B2AR ag	NTR1 ag	ABHD5-PLIN5 inh	Exocytosis inh
CN(C)CCCN(C(=O)COc1ccccc1)c1nc2ccc(F)cc2s1	-2	-3	-1	6	0
CN(C)S(=O)(=O)c1cccc(-n2sc3ccccc3c2=O)c1	-3	2	-2	47*	-1
COc1ccc(NC(=O)CN2CCCCC2)c([N+](=O)[O-])c1	16*	-4	1	6	5
COCCN(Cc1ccccc1)C(=O)c1cccc(S(=O)(=O)N2CCN(c3ccccc3)CC2)c1	6	9	1	-9	17
COc1cc(Cl)c(S(=O)(=O)N2CC(C)OC(C)C2)cc1Cl (stereo not drawn)	-2	0	-2	-3	0
COc1cccc(C(=O)C(C#N)=C(SC)SC)c1	3	21	10	8	70*
Cc1cc(C)n2nc(C(=O)OCC(=O)Nc3ccc(C)c(S(=O)(=O)N(C)C)c3)nc2n1	-3	-1	0	-1	-4
COc1ccc(-c2cc(C(=O)NC3CCCC3)c3ccccc3n2)cc1OC	1	1	0	0	0
O=C1CSc2ccc(C(=O)Nc3cccc(S(=O)(=O)Nc4ccc(Br)cc4)c3)cc2N1	-2	-2	26	-1	63*
COC(=O)C1=C(C)N(Cc2ccccc2)C(=NCc2cccc(Cl)c2)N[C@H]1c1cccc(F)c1	-5	48*	18	6	-4
Cc1cc(C)nc(NS(=O)(=O)c2ccc(NC(=O)c3ccco3)cc2)n1	3	-6	-1	2	3
C[n+]1c2n(c3ccccc31)N=C(c1cc(C(C)(C)C)c(O)c(C(C)(C)C)c1)CS2	-1	8	16	12	58*
N#Cc1cc(Sc2ccccn2)c(Sc2ccccn2)cc1C#N	3	58*	-1	16	-2
COc1ccc(-c2cc3ccccc3oc2=O)cc1NC(=S)NC(=O)c1ccc2c(c1)OCCO2	-1	42*	7	-7	-7
COc1ccccc1N(CC(=O)NCc1ccco1)C(=O)CCC(=O)Nc1ccccn1	-1	-9	3	-2	16
O=C(C1=C[C@@H](c2csc3ccccc23)C[C@@H](OCCCCO)O1)N1CCN(Cc2ccc3c(c2)OCO3)CC1	35*	-2	2	12	6
CCCc1nc2c(=O)n(C)c(=O)nc-2n(C)n1	3	80*	x	6	20
COC(=O)/C(=C\c1ccc([N+](=O)[O-])o1)NC(=O)c1ccccc1	-1	56*	13	-2	1
COc1ccc(C(C(=O)NCC2CCCO2)N(C(=O)Cn2nnc3ccccc32)c2ccccc2C(C)=O)cc1OC (stereo not drawn)	9	-4	-1	7	3
COC(=O)c1ccccc1NC(=O)c1nc(S(=O)(=O)Cc2ccccc2)ncc1Cl	10	52*	3	-2	30
CCOC(=O)c1c(SCCN2CCCC2)n(-c2ccccc2)c(=S)n(-c2ccccc2)c1=O	-1	53*	x	22*	73*
C=CCC1(CC=C)CCCN1C(=O)c1cc(COc2cncc(Cl)c2)on1	4	-5	4	-1	-12
N#CC(C#N)=Cc1c(N2CCN(c3ccccc3)CC2)nc2ccccn2c1=O	3	8	3	10	11
O=C(O)CCCN1C(=O)/C(=C\c2ccco2)SC1=S	-1	10	x	0	-1
CC(NC(=O)c1ccccc1)C(=O)OCn1nnc2ccccc2c1=O (stereo not drawn)	-4	1	0	7	-1
SMILES	m5-HT2A agonist	B2AR ag	NTR1 ag	ABHD5-PLIN5 inh	Exocytosis inh
COc1cc2c(O)c3c(c(-c4ccc5c(c4)OCO5)c2cc1OC)C(=O)OC3	8	45*	8	1	1
COc1cccc(CC2(CO)CCCN(Cc3ccccc3-c3ccco3)C2)c1 (stereo not drawn)	0	0	-1	4	-5
COc1cc(OC)c2c(-c3ccccc3)cc(=O)oc2c1C(CCN1CCCC1)c1ccc2c(c1)OCO2 (stereo not drawn)	-4	19	15	22*	-1
COc1cccc(/C=N/N2CCN(c3ccncc3S(=O)(=O)N3CCCCC3)CC2)c1	1	75*	1	-8	-4
Cc1ccccc1C(OCCN(C)C)c1ccccc1 (stereo not drawn)	9	5	0	27*!	-4
N#Cc1c(NC(=O)c2ccccc2Cl)n(Cc2ccccc2)c2nc3ccccc3nc12	8	-5	x	-43	104*
CCN1C/C(=C/c2ccc(N3CCOCC3)cc2)C(=O)/C(=C/c2ccc(N3CCOCC3)cc2)C1	0	-2	x	58*	-4
NC(N)=N/N=C(\N=Nc1ccccc1)c1ccc(Cl)cc1	-6	16	x	-4	56*
CCC(=O)N1N=C(c2ccc(NS(=O)(=O)c3ccccc3)cc2)CC1c1ccco1 (stereo not drawn)	1	8	-1	-7	0
COC(Cc1n[nH]c(=S)n1-c1ccc(Cl)cc1)OC	9	4	0	-2	0
CC1CC(=O)C(C(C2=C(O)CC(C)CC2=O)c2ccccc2)=C(O)C1 (stereo not drawn)	-1	3	x	23*	0
O=c1oc2c(CN3CCN(CCO)CC3)c(O)ccc2cc1-c1ccccn1	1	43*	2	-1	-3
CCn1c(N)nc2c1c(=O)n(C)c(=O)n2C	-2	9	1	2	0
Oc1[nH]c2ccccc2c1N=Nc1ccccn1	-2	-25	x	5	0
CCOC(=O)C1CCN(S(=O)(=O)c2c(Cl)ccc3nonc23)CC1	6	79*	7	15	7
NC(=NCc1ccccc1)NN=Cc1ccnc2ccccc12	-11	x	x	5	-20
CCn1c2ccccc2c2cc(NC(=O)CSc3nnc(-c4cccc(C)c4)o3)ccc21	-3	7	3	1	28
COc1cc(/C=N/O)ccc1OCc1ccc(Cl)cc1	x	x	3	x	x
CC[n+]1ccccc1/C=C/c1ccc(N(C)C)cc1	2	-342	x	5	-2
COc1ccc(CNC(=S)Nc2cccc(F)c2)cc1	0	-9	0	3	-16
Cn1c(/C=C/c2ccc(Cl)cc2)c([N+](=O)[O-])c(=O)n(C)c1=O	-7	4	4	22*	0
CC(=O)c1cccc(NC(=O)COC(=O)c2n[nH]c3ccccc23)c1	-6	2	0	3	5
O=C1C(Cl)=C(Nc2ccc3cn[nH]c3c2)C(=O)c2ccccc21	-7	104*	x	29*	15
